In PubChem BioAssay (NCATS):
Inconclusive results are not listed. Calls of active or inactive are those of the source. Calls follow the shape of the dose curve; as a rule, active = well fitted inhibition curve with a large enough effect; inconclusive = small, poorly fitted or top-dose-only effect; inactive = flat fitted curve, though single readings scatter. Where a SMILES comes first, the peptide text is derived from it. The star is where a group is joined. AFC = O=c1cc(C(F)(F)F)c2ccc(N*)cc2o1

Assays:
HEK293 = assay: Cytotoxic Profiling of Annotated Libraries Using Quantitative High-Throughput Screening (AID 1296008); details: Five cell lines viability, CellTiter-Glo ATP luminescence, 48-72 h; max response: stronger effect = lower value; as to max response: % is scaled to controls: 0 for no effect and ±100 for the full control effect
Outline: (§1)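 Compounds were pin-transferred onto cells and incubated 48 or 72 hr at 37 degree Celsius, 95% humidity. CellTiter-Glo was added, plates sat 10 min at room temperature, then ATP-coupled luminescence was imaged as the viability read-out.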

HaCat = assay: as above; details: Five cell lines viability, CellTiter-Glo ATP luminescence, 48-72 h; max response: stronger effect = lower value
Outline: as §1

KB-3-1 = assay: as above; details: Five cell lines viability, CellTiter-Glo ATP luminescence, 48-72 h; max response: stronger effect = lower value
Outline: as §1

NIH3T3 = assay: as above; details: Five cell lines viability, CellTiter-Glo ATP luminescence, 48-72 h; max response: stronger effect = lower value
Outline: as §1

HEK293T = assay: qHTS assay to identify novel small-molecules to repurpose for Merkel cell carcinoma treatment (AID 1296009); details: MCC and control cell lines, CellTiter-Glo viability, 72 h; series mostly up to 44.8 µM
Outline: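 qHTS format: cells treated with library compounds in DMSO across 8 (NPC) or 11 (MIPE) concentrations. Readout after 72 hr at 37 degree celsius was CellTiter-Glo luminescence.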
Also: nearly all actives have a fitted effect of over 60% in size.

C[C@@H]1O[C@@H](O[C@H]2[C@H](O[C@H]3CC[C@@]4(C)C(CC[C@]5(C)C4CC=C4[C@@H]6CC(C)(C)CC[C@]6(C(=O)O)CC[C@]45C)[C@]3(C)CO)OC[C@H](O)[C@@H]2O)[C@H](O)[C@H](O[C@@H]2OC[C@@H](O)[C@H](O)[C@H]2O)[C@H]1O (stereo not given in full)
inactive: outcome (HEK293) | max response (HaCat) 3.75% | outcome (KB-3-1) | max response (NIH3T3) -3.35% | outcome (HEK293T) inactive [at 9.27 µM]

C=C/C=C/[C@@H]1OC[C@H](/C=C/C=C/C)[C@H]1O
inactive: outcome (HEK293) | max response (HaCat) -9.46% | outcome (KB-3-1) | max response (NIH3T3) -1.27% | Potency (HEK293T)

COc1cccc2c1CCC[C@H]2CN(C)CCc1ccc2ccoc2c1
inactive: outcome (HEK293) | max response (HaCat) 3.47% | max response (KB-3-1) 4.61% | max response (NIH3T3) -8.39% | Potency (HEK293T)

Cc1ccc2c(c1)C=Cc1cc(C)ccc1C2c1cn(Cc2ccc(C(=O)Nc3nn[nH]n3)o2)c(=O)[nH]c1=S
inactive: outcome (HEK293) | max response (HaCat) -1.86% | outcome (KB-3-1) | max response (NIH3T3) -7.39% | Potency (HEK293T)

C=C1CCC2[C@@](C)(C=O)CCC[C@]2(C)[C@H]1CC/C(C)=C/CO (stereo not given in full)
inactive: outcome (HEK293) | max response (HaCat) 3.6% | max response (KB-3-1) 7.89% | max response (NIH3T3) 1.05% | Potency (HEK293T)

C[C@@H]1CC[C@]2(C(=O)O)CC[C@]3(C(=O)O)C(=CCC4[C@@]5(C)CC[C@H](O[C@@H]6O[C@@H](C)[C@H](O[C@@H]7O[C@H](CO)[C@@H](O)[C@H](O)[C@H]7O)[C@@H](O)[C@H]6O)C(C)(C)C5CC[C@]43C)C2[C@H]1C (stereo not given in full)
inactive: outcome (HEK293) | max response (HaCat) -0.856% | outcome (KB-3-1) | outcome (NIH3T3) | Potency (HEK293T)

COc1cc(-c2cccc(O)c2)cc2c1OCO2
inactive: outcome (HEK293) | max response (HaCat) 0.342% | outcome (KB-3-1) | outcome (NIH3T3) | Potency (HEK293T)

COc1cc(C2OCC3C(c4ccc(OC5OC(CO)C(O)C(O)C5O)c(OC)c4)OCC23)ccc1O (stereo not given)
inactive: outcome (HEK293) | max response (HaCat) -4.17% | max response (KB-3-1) -0.0986% | max response (NIH3T3) -0.3% | Potency (HEK293T)

C[C@@H]1CCC2C(C)(C)[C@H](O)CC[C@]2(C)[C@@]12Cc1c(O)cc3c(c1O2)CN(CCO)C3=O (stereo not given in full)
inactive: outcome (HEK293) | max response (HaCat) 4.59% | max response (KB-3-1) 3.58% | max response (NIH3T3) 1.6% | Potency (HEK293T)

CC1(CO)CC[C@]2(C(=O)O[C@@H]3O[C@H](CO)[C@@H](O)[C@H](O)[C@H]3O)CC[C@]3(C)C(=CCC4[C@@]5(C)C[C@H](O)[C@H](O[C@@H]6OC[C@@H](O)[C@H](O)[C@H]6O)[C@@](C)(CO)C5CC[C@]43C)C2C1 (stereo not given in full)
inactive: outcome (HEK293) | max response (HaCat) -24.8% | outcome (KB-3-1) | max response (NIH3T3) 2.22% | outcome (HEK293T) inactive [at 9.27 µM]

C=CC1(C)CC(O)C2(CCC3C(C)(C(=O)O)CCCC3(C)C2=O)C1 (stereo not given)
inactive: outcome (HEK293) | max response (HaCat) -1.18% | outcome (KB-3-1) | max response (NIH3T3) 1.85% | Potency (HEK293T)

OCC1OC(Oc2cc(O)c3c(c2)OC(c2ccc(O)cc2)C(O)C3)C(O)C1O (stereo not given)
inactive: outcome (HEK293) | max response (HaCat) -8.75% | max response (KB-3-1) 9.04% | max response (NIH3T3) 2.06% | Potency (HEK293T)

CC(C)(C)NCC(O)COc1cccc2c1CCCC2=O (stereo not given)
inactive: outcome (HEK293) | max response (HaCat) -7.74% | outcome (KB-3-1) | outcome (NIH3T3) | Potency (HEK293T)

C[C@@H]1O[C@@H](O[C@H]2[C@H](O[C@H]3[C@H](O[C@H]4CC[C@@]5(CO)C(CC[C@]6(C)C5CC=C5C7CC(C)(C)C[C@@H](O)[C@]7(C)CC[C@]56C)C4(C)C)O[C@H](C(=O)O)[C@@H](O)[C@@H]3O)OC[C@@H](O)[C@@H]2O)[C@H](O)[C@H](O)[C@H]1O (stereo not given in full)
inactive: outcome (HEK293) | max response (HaCat) 4.17% | max response (KB-3-1) 5.01% | max response (NIH3T3) -0.118% | outcome (HEK293T) inactive [at 9.27 µM]

O=S(=O)(Nc1ccc(C(O)(C(F)(F)F)C(F)(F)F)cc1)c1cccs1
inactive: outcome (HEK293) | max response (HaCat) 2.6% | max response (KB-3-1) 6.97% | outcome (NIH3T3) | Potency (HEK293T)

CO[C@@]12CC3[C@@H]([C@@H](O)[C@@H](OC(C)=O)C4[C@](C)(COC(C)=O)CCC[C@]34C)[C@@H](C)C1=CC(=O)O2 (stereo not given in full)
inactive: outcome (HEK293) | max response (HaCat) 3.42% | outcome (KB-3-1) | outcome (NIH3T3) | Potency (HEK293T)

CC(c1c[nH]c2ccccc12)C(O)C(=O)O (stereo not given)
inactive: outcome (HEK293) | max response (HaCat) -10.2% | outcome (KB-3-1) | max response (NIH3T3) 3.62% | Potency (HEK293T)

CC(=O)N[C@@H](CC(C)C)C(=O)N[C@@H](CCC(=O)O)C(=O)N[C@@H](CCC(=O)O)C(=O)N[C@@H](CC(=O)O)C(=O)Nc1ccc2c(C(F)(F)F)cc(=O)oc2c1 (Ac-LEED-{AFC})
inactive: outcome (HEK293) | max response (HaCat) -31% | max response (KB-3-1) 0.179% | max response (NIH3T3) 1.1% | Potency (HEK293T)

C[C@@H]1O[C@@H](O[C@H]2[C@H](O[C@H]3[C@H](O[C@H]4CC[C@@]5(C=O)C(CC[C@]6(C)C5CC=C5C7CC(C)(C)C[C@@H](O)[C@]7(C)CC[C@]56C)C4(C)C)O[C@H](C(=O)O)[C@@H](O)[C@@H]3O)OC[C@@H](O)[C@@H]2O)[C@H](O)[C@H](O)[C@H]1O (stereo not given in full)
inactive: outcome (HEK293) | max response (HaCat) -16.7% | max response (KB-3-1) 7.57% | outcome (NIH3T3) | outcome (HEK293T) inactive [at 9.27 µM]

C=C1CC2C3(C)C(O)CC(=O)C(C)(C)C3C(OC(C)=O)C(OC(C)=O)C2(C)C2C(=O)OC(C)(C(=O)OC)C(=O)C12C (stereo not given)
inactive: outcome (HEK293) | max response (HaCat) 3.78% | max response (KB-3-1) 5.29% | outcome (NIH3T3) | Potency (HEK293T)

O=C(CCO[C@@H]1O[C@H](CO)[C@@H](O)[C@H](O)[C@H]1O)c1ccc(O)cc1
inactive: outcome (HEK293) | max response (HaCat) -12% | outcome (KB-3-1) | max response (NIH3T3) -1.69% | Potency (HEK293T)

CC1CCC2C(C)(C)C(O)CCC2(C)C12Cc1c(O)cc3c(c1O2)CN=C3N (stereo not given)
inactive: outcome (HEK293) | max response (HaCat) 3.03% | max response (KB-3-1) 2.69% | outcome (NIH3T3) | Potency (HEK293T)

CCC(C)(O)C(O)C(=O)OCc1ccc(O[C@@H]2O[C@H](CO)[C@@H](O)[C@H](O)[C@H]2O)cc1 (stereo not given in full)
inactive: outcome (HEK293) | max response (HaCat) -0.484% | outcome (KB-3-1) | max response (NIH3T3) -0.787% | Potency (HEK293T)

C=C1CCC2C(OC(=O)C2(O)COC(C)=O)C2C(=C)C(O)CC12 (stereo not given)
inactive: outcome (HEK293) | max response (HaCat) -8.75% | max response (KB-3-1) 8.26% | max response (NIH3T3) -5.53% | Potency (HEK293T)

CC(=O)OC[C@@]12[C@@H](OC(C)=O)C[C@@H](C)[C@](C)([C@@H]3C[C@H]4C=CO[C@H]4O3)[C@H]1CCC[C@]21CO1
inactive: outcome (HEK293) | max response (HaCat) 2.97% | outcome (KB-3-1) | max response (NIH3T3) -2.5% | Potency (HEK293T)

CC(=O)O[C@H](C[C@@H](C)[C@H]1C(=O)[C@H](O)[C@@]2(C)[C@@H]3CCC4C(C)(C)[C@@H](O[C@@H]5OC[C@H](O)[C@H](O)[C@H]5O)CC[C@@]45C[C@@]35CC[C@]12C)[C@@H]1OC1(C)C (stereo not given in full)
inactive: outcome (HEK293) | max response (HaCat) 2.98% | outcome (KB-3-1) | outcome (NIH3T3) | Potency (HEK293T)

COc1cc(C2Oc3c(O)cc(CCCO)cc3C2CO)ccc1O[C@H]1O[C@H](C)[C@@H](O)[C@H](O)[C@@H]1O (stereo not given in full)
inactive: outcome (HEK293) | max response (HaCat) 3.18% | outcome (KB-3-1) | max response (NIH3T3) -0.439% | Potency (HEK293T)

CC1(C)CCCC2(C)C1C(O)C=C(CO)C2(O)C(=O)O (stereo not given)
inactive: outcome (HEK293) | max response (HaCat) -13.1% | max response (KB-3-1) 3.33% | max response (NIH3T3) 3.08% | Potency (HEK293T)

O=C(O)c1n[nH]c2c1C[C@H]1C[C@@H]21
inactive: outcome (HEK293) | max response (HaCat) 2.24% | max response (KB-3-1) 3.14% | max response (NIH3T3) -3.9% | Potency (HEK293T)

C=CC1(C)CC2=CCC3C(C)(C(=O)O)CCCC3(C)C2CC1OC(C)=O (stereo not given)
inactive: outcome (HEK293) | max response (HaCat) -6.85% | max response (KB-3-1) 0.0592% | outcome (NIH3T3) | Potency (HEK293T)

CC1(C)C(=O)C(C)(C)c2cc(C(=O)Nc3ccc(C(=O)O)cc3)ccc21
inactive: outcome (HEK293) | max response (HaCat) -8.59% | outcome (KB-3-1) | outcome (NIH3T3) | Potency (HEK293T)

OCC1=CC[C@@H]2C=CO[C@@H](O[C@@H]3O[C@H](CO)[C@@H](O)[C@H](O)[C@H]3O)[C@H]12
inactive: outcome (HEK293) | max response (HaCat) -13.7% | outcome (KB-3-1) | max response (NIH3T3) -0.173% | Potency (HEK293T)

COC(=O)c1cc(CN2CCN(C(=N)N)CC2)cc(C(=O)N2CCN(C(=O)c3ccc(C(=N)N)cc3)CC2)c1
inactive: outcome (HEK293) | max response (HaCat) 1.52% | max response (KB-3-1) 2.44% | outcome (NIH3T3) | Potency (HEK293T)

CC[C@H](C)/C=C(C)/C=C/C(=O)Cc1cc(O)c(C)c(O)c1C=O
inactive: outcome (HEK293) | max response (HaCat) 4.71% | max response (KB-3-1) 7.23% | max response (NIH3T3) 3.96% | Potency (HEK293T)

C=C(C(=O)OC)C1CCC2(C)C(O[C@@H]3O[C@H](CO)[C@@H](O)[C@H](O)[C@H]3O)CC(=O)C(C)C2C1O (stereo not given in full)
inactive: outcome (HEK293) | max response (HaCat) -1.72% | outcome (KB-3-1) | outcome (NIH3T3) | Potency (HEK293T)

COc1ccc([C@@H]2N[C@H](C(=O)O)Cc3c2[nH]c2ccccc32)cc1CN1CCN(c2ccccc2F)CC1
inactive: outcome (HEK293) | max response (HaCat) 1.36% | max response (KB-3-1) -4.47% | outcome (NIH3T3) | Potency (HEK293T)
